Entries with a potency or affinity are not part of this list. Activity calls are given as the source filed them. The rule behind the calls is not given here.

A short description of this assay: CCR5-tropic HIV-1 fusion blockers – cell-based, CCR5-tropic Env, dose response (AID 2279). Particulars: CCR5-tropic HIV-1 Env, reporter read-out; series mostly up to 50 µM.
Consider `COc1ccc(C(=O)Nc2ccccc2C(=O)O)cc1NC(=O)C(c1ccccc1)c1ccccc1`, for which the outcome was inactive.
As for `CCc1nnc(NS(=O)(=O)c2ccc(NC(=S)NC(=O)/C=C/c3cccs3)cc2)s1`, the result was inactive.
Then `O=C(NN1C(=O)/C(=C/c2ccc(O)c([N+](=O)[O-])c2)SC1=S)c1ccccc1Cl`, with “inactive”; and `Cc1cccc(OCC(=O)Nc2ccc(C(=O)Nc3ccccc3C(=O)O)cc2)c1C`, with “inactive”.
For `CC(C)(C)CC(C)(C)c1ccc(OCC(=O)N/N=C/c2ccc(S(=O)(=O)O)o2)cc1` the value was “inactive”; for `Cc1c(CCC(=O)O)c(=O)oc2c(C)c3occ(-c4ccc(Br)cc4)c3cc12`, “inactive”; for `O=C(O)CN1C(=O)/C(=C\c2ccccc2OCc2ccc(Cl)cc2Cl)SC1=S`, “inactive”.
Turning to `CC(c1ccccc1)N1C(=O)c2ccc(C(=O)Nc3ccccc3C(=O)O)cc2C1=O` (stereo not given), the result was inactive.
Then `O=C(O)CN1C(=O)/C(=C\c2cc(Br)ccc2OCc2ccc([N+](=O)[O-])cc2)SC1=S`, with “inactive”.
For `O=C(O)C(c1ccccc1)N1C(=O)/C(=C\c2ccc(O)c(O)c2)SC1=S` (stereo not given) the value was “inactive”.
With `COc1ccc(-c2coc3c(C)c4oc(=O)c(CCC(=O)O)c(C)c4cc23)cc1`, the result was inactive.
For `COc1cc(NS(=O)(=O)c2ccc(NC(=S)NC(=O)c3sc4ccccc4c3Cl)cc2)nc(OC)n1` the value was “inactive”.
For `O=C(O)c1cc(NN=C2c3ccccc3-c3ccccc32)ccc1Cl` the value was “inactive”.
Then `Cc1ccc(NC(=O)COc2cccc(/C=C3\SC(=S)N(CCC(=O)O)C3=O)c2)cc1Cl`, with “inactive”; and `O=C(O)COc1ccccc1/C=N/Nc1ccc(S(=O)(=O)Nc2ccc(Cl)cc2)cc1[N+](=O)[O-]`, with “inactive”.
Consider `COc1cccc(-c2coc3c(C)c4oc(=O)c(CCC(=O)O)c(C)c4cc23)c1`, for which the outcome was inactive.
Take `O=C(O)CSc1cc(C(=O)c2ccccc2O)cn2c(=O)c3c4c(sc3nc12)CCCC4`: the outcome was inactive.
For `O=C(O)CCN1C(=O)/C(=C\c2cccc(OCC(=O)Nc3ccc(Cl)cc3)c2)SC1=S` the value was “inactive”; for `COc1cc(/C=C2/C(=O)NN(c3ccc(C)c(Cl)c3)C2=O)cc([N+](=O)[O-])c1O`, “inactive”; for `O=C(O)CN1C(=O)/C(=C\c2cc(Br)ccc2OCc2ccccc2F)SC1=S`, “inactive”.
Then `Cc1cc(/C=C2/C(=N)N3C(=NC2=O)SN=C3S(C)(=O)=O)c(C)n1-c1ccccc1`, with “inactive”; and `COc1cccc(-c2nc(SCC(=O)Nc3nc(-c4ccccc4)c(C)s3)[nH]c(=O)c2C#N)c1`, with “inactive”.
With `CCOc1cc(/C=N/N=C2/NC(=O)C(CC(=O)O)S2)ccc1OCc1ccc(Cl)cc1` (stereo not given), the outcome was inactive.
As for `CCc1nnc(NS(=O)(=O)c2ccc(NC(=S)NC(=O)/C=C/c3ccc(F)cc3)cc2)s1`, the outcome was inactive.
Then `COc1cc(/C=C2\C(=N)N3N=C(S(C)(=O)=O)SC3=NC2=O)cc(OC)c1OCCOc1ccc(C)cc1`, with “inactive”; and `C/C(=N\Nc1ccc(C(=O)O)cc1)c1ccc2c(c1)Nc1ccccc1S2`, with “inactive”; and `O=C(O)c1[nH]c2ccccc2c1C(c1ccccc1)c1c(C(=O)O)[nH]c2ccccc12`, with “inactive”.
For `CCOc1cc(/C=C2/C(=N)N3C(=NC2=O)SN=C3S(C)(=O)=O)ccc1OS(=O)(=O)c1ccccc1` the value was “inactive”; for `CCS(=O)(=O)C1=NSC2=NC(=O)/C(=C\c3ccc(OS(=O)(=O)c4ccccc4)c(OC)c3)C(=N)N21`, “inactive”.
For `COc1ccc(-c2nn(-c3ccccc3)cc2/C=C\C(=O)Nc2ccc(C(=O)O)cc2)cc1` the value was “inactive”; for `Cc1cc(N2C(=O)C(O)=C(C(=O)c3ccc(C)o3)C2c2cccc(Oc3ccccc3)c2)no1` (stereo not given), “inactive”; for `COc1cc(/C=C(\C#N)c2nc3ccc(C)cc3[nH]2)cc([N+](=O)[O-])c1O`, “inactive”.
As to `O=C(O)CN1C(=O)/C(=C\c2cccc(OCc3ccc(Cl)cc3Cl)c2)SC1=S`, the result was inactive.
For `CC(C)c1ccc(OCC(=O)Nc2cccc(C(=O)Nc3ccccc3C(=O)O)c2)cc1` the value was “inactive”.
Then `CC(C)(C)OC(=O)N1CCC(c2cc(=O)n3[nH]cc(C(=O)Nc4ccc(F)c(Cl)c4)c3n2)CC1`, with “inactive”.

The values above are taken from PubChem BioAssay AID2279 (Southern Research Specialized Biocontainment Screening …, 2010).
